Laboratory results from PubChem BioAssay AID1259422 (The Scripps Research Institute Molecular Screening Center, 2018).
In all, about 640,000 compounds went through this assay and about 9,300 (1.5%) were called active. This is one part of a sample in which actives are shown more often than they occur. Rule as the data show it: active = inhibition above about 32%; inactive = the rest.

assay: TEAD-YAP interaction inhibition, primary screen, TEAD-YAP interaction inhibitor project, luminescence, HEK-TIYL cells (AID 1259422); conditions: TEAD-Gal4/YAP UAS-luciferase luminescence, at 9.12 µM, active compounds read high;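 also: 0% = median of test compound wells and 100% = reference inhibitor wells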

Row | SMILES | inhibition
1 | Cc1ccc(NC(=O)CN2CCN(c3ccc(Cl)cc3)CC2)cc1Br | -5.18% (inactive)
2 | OC1CCN(c2ccnc3c(-c4ccoc4)cnn23)CC1 | -22.8% (inactive)
3 | Cc1ccccc1OCC(=O)Nc1ncc(Cc2cccc(Cl)c2)s1 | 50.4% (active)
4 | O=C(c1cc(-c2ccc(O)cc2)on1)N1CCOCC1 | 50.7% (active)
5 | Cn1nccc1-c1cc(F)cc(-c2ccnc(Nc3ccc(-n4cnc(N5CCOCC5)n4)cc3)n2)c1 | 9.9% (inactive)
6 | COc1cc(OC)nc(Oc2cccnc2/C=N/Nc2ccccc2[N+](=O)[O-])n1 | -11.9% (inactive)
7 | CC(=O)Nc1ccc2nc(SCC(=O)Nc3ccccc3F)sc2c1 | -58.7% (inactive)
8 | COc1ccc(C)c(Cn2c(-c3nonc3N)nc3ccccc32)c1 | 53.5% (active)
9 | CCOC(=O)N1CCN(C(=O)CC2C(=O)NCCN2Cc2ccccc2C)CC1 (configuration not stated) | 4.23% (inactive)
10 | Cc1nc2ccc(C(=O)OCC(=O)c3ccc([N+](=O)[O-])cc3)cc2nc1C | 3.04% (inactive)
11 | CNC(=O)c1ccccc1Nc1cc(NC(=O)C(F)(F)c2ccccc2)ncc1C(F)(F)F | 41.9% (active)
12 | O=C1C(Nc2ccc(F)c(F)c2)=C(N2CCCC2)C(=O)c2ccccc21 | -1.87% (inactive)
13 | CC1=C(C(=O)OCc2ccccc2)C(c2ccc3c(c2)OCO3)C2=C(CC(c3cccs3)CC2=O)N1 (configuration not stated) | -4.32% (inactive)
14 | O=C(c1cc(Cl)ccc1[N+](=O)[O-])N1CCCc2ccccc21 | 10.8% (inactive)
15 | Cc1ccc(C)c(C(=O)Nc2ccc3c(c2)N(S(=O)(=O)c2ccc(F)cc2)CCC3)c1 | -2.68% (inactive)
16 | CC(C)[C@@H](Cn1nnc2ccccc21)NC(=O)c1ccc(N2CCCCS2(=O)=O)cc1 | -3.11% (inactive)
17 | CCOc1ccc(Nc2nc(Nc3ccc(C(C)=O)cc3)nc(C)c2[N+](=O)[O-])cc1 | 6.26% (inactive)
18 | CCCOc1ccc(Cc2c(Cl)nc(SC)nc2NC)cc1 | 35.1% (active)
19 | O=C(CNC(=O)c1ccco1)N/N=C/c1ccc(O)c(O)c1 | 3.54% (inactive)
20 | CC(C)(C#N)OC(=O)Nc1cccc(Cl)c1 | -3.72% (inactive)
21 | CC(Nc1nc2c(c(=O)[nH]c(=O)n2C)n1Cc1ccccc1)c1ccccc1 (configuration not stated) | 0.86% (inactive)
22 | COc1ccc(/C=N/NC(=O)COc2ccc(Cl)cc2Br)cc1OC | 8.94% (inactive)
23 | Cc1cccc(C(=O)NCc2nnc(SCC(=O)N3N=C(c4cccs4)CC3c3ccc(F)cc3)n2C)c1 (configuration not stated) | 10.4% (inactive)
24 | Cc1csc(NC(=O)c2ccc(I)cc2)n1 | -17.9% (inactive)
25 | COc1ccc(CCn2c(SCC(=O)N3CCN(c4ccccc4OC)CC3)nc3ccccc3c2=O)cc1OC | 36.9% (active)
26 | CCOC(=O)N1CCN(C(=O)c2cc3cc4ccc(OC)cc4nc3o2)CC1 | -1.56% (inactive)
27 | COc1cc(C(=O)NC(=S)Nc2ccccc2O)cc(OC)c1OC | 12% (inactive)
